Reference: PubChem BioAssay AID1159580 (chemical genetic matrix, 2015)
Where “and” joins values, the source holds several entries; their conditions need not be identical. Equal values may be shown once. Out of some 5,500 compounds screened, about 2,000 (36%) were called active. Not shown: some 18% with an inconclusive outcome. Cut-off read from the data, not from the text of the source: active = normalized growth mostly below about 0.91 (no sharp cut-off); inconclusive = no clear call, values can overlap the other calls; inactive = mostly above about 0.92. This is one part of the list.

Experiment: chemical genetic growth profiling, strain panel (AID 1159580);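 note: tested at 20 µM; growth read once vehicle control cultures reached saturation at 30 °C; 1 = growth at the plate median or of vehicle wells; lower values mean less growth of the strain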
Details: growth OD

Measured: normalized growth

N=c1nc(N2CCCCC2)cc(N)n1O
inactive: S. cerevisiae deletion strains, locus YJR075W, strain HOC1, stronger effect = lower value 1 | S. cerevisiae deletion strains, locus YKL009W, strain mrt4, stronger effect = lower value 0.948 | S. cerevisiae deletion strains, locus YKL068W, stronger effect = lower value 0.993 | S. cerevisiae deletion strains, locus YKL085W, strain MDH1 (second series), stronger effect = lower value 0.995 | S. cerevisiae deletion strains, locus YKL085W, strain MDH1, stronger effect = lower value 0.995 | S. cerevisiae deletion strains, locus YKL160W, strain elf1, stronger effect = lower value 0.969 | S. cerevisiae deletion strains, locus YKL190W, strain CNB1, stronger effect = lower value 0.996 | S. cerevisiae deletion strains, locus YKR001C, strain vps1, stronger effect = lower value 0.995 | S. cerevisiae deletion strains, locus YKR026C, strain gcn3, stronger effect = lower value 0.997 | S. cerevisiae deletion strains, locus YKR091W, strain srl3, stronger effect = lower value 0.977 | S. cerevisiae deletion strains, locus YLL001W, strain dnm1, stronger effect = lower value 0.932 | S. cerevisiae deletion strains, locus YLL026W, stronger effect = lower value 0.985 | S. cerevisiae deletion strains, locus YLL041C, strain sdh2, stronger effect = lower value 0.99 | S. cerevisiae deletion strains, locus YLR027C, strain aat2, stronger effect = lower value 1.01 | S. cerevisiae deletion strains, locus YLR039C, strain RIC1, stronger effect = lower value 0.976 | S. cerevisiae deletion strains, locus YLR058C, strain SHM2, stronger effect = lower value 0.97 | S. cerevisiae deletion strains, locus YLR102C, strain apc9, stronger effect = lower value 0.981 | S. cerevisiae deletion strains, locus YLR113W, strain HOG1, stronger effect = lower value 0.984 | S. cerevisiae deletion strains, locus YLR221C, strain rsa3, stronger effect = lower value 0.948 | S. cerevisiae deletion strains, locus YLR258W, strain gsy2, stronger effect = lower value 0.998 | S. cerevisiae deletion strains, locus YLR262C, strain YPT6 (second series), stronger effect = lower value 0.989 | S. cerevisiae deletion strains, locus YLR262C, strain YPT6, stronger effect = lower value 0.903 | S. cerevisiae deletion strains, locus YLR268W, strain sec22, stronger effect = lower value 1.08 | S. cerevisiae deletion strains, locus YLR320W, strain mms22, stronger effect = lower value 0.96 | S. cerevisiae deletion strains, locus YLR330W, strain CHS5, stronger effect = lower value 0.979 | S. cerevisiae deletion strains, locus YLR342W, strain FKS1 (second series), stronger effect = lower value 0.98 | S. cerevisiae deletion strains, locus YLR342W, strain FKS1, stronger effect = lower value 0.985 | S. cerevisiae deletion strains, locus YLR357W, strain rsc2, stronger effect = lower value 0.996 | S. cerevisiae deletion strains, locus YLR370C, strain arc18, stronger effect = lower value 0.982 | S. cerevisiae deletion strains, locus YLR371W, strain rom2, stronger effect = lower value 0.95 | S. cerevisiae deletion strains, locus YLR384C, strain iki3, stronger effect = lower value 0.987 | S. cerevisiae deletion strains, locus YLR418C, strain cdc73, stronger effect = lower value 0.994 | S. cerevisiae deletion strains, locus YML016C, strain PPZ1, stronger effect = lower value 0.973 | S. cerevisiae deletion strains, locus YML032C, strain rad52, stronger effect = lower value 0.998 | S. cerevisiae deletion strains, locus YML120C, strain ndi1, stronger effect = lower value 0.959 | S. cerevisiae deletion strains, locus YML124C, strain tub3, stronger effect = lower value 0.98 | S. cerevisiae deletion strains, locus YMR058W, strain fet3, stronger effect = lower value 0.986 | S. cerevisiae deletion strains, locus YMR078C, strain ctf18, stronger effect = lower value 0.979 | S. cerevisiae deletion strains, locus YMR125W, strain sto1, stronger effect = lower value 0.978 | S. cerevisiae deletion strains, locus YMR129W, stronger effect = lower value 0.99 | S. cerevisiae deletion strains, locus YMR205C, strain PFK2, stronger effect = lower value 0.947 | S. cerevisiae deletion strains, locus YMR223W, strain ubp8, stronger effect = lower value 0.945 | S. cerevisiae deletion strains, locus YMR231W, strain pep5, stronger effect = lower value 0.991 | S. cerevisiae deletion strains, locus YMR263W, strain SAP30, stronger effect = lower value 0.993 | S. cerevisiae deletion strains, locus YMR307W, strain GAS1, stronger effect = lower value 0.935 | S. cerevisiae deletion strains, locus YNL067W, strain RPL9B, stronger effect = lower value 0.999 | S. cerevisiae deletion strains, locus YNL071W, strain lat1, stronger effect = lower value 0.991 | S. cerevisiae deletion strains, locus YNL128W, strain TEP1, stronger effect = lower value 0.953 | S. cerevisiae deletion strains, locus YNL153C, strain GIM3, stronger effect = lower value 1.01 | S. cerevisiae deletion strains, locus YNL175C, strain NOP13, stronger effect = lower value 0.994 | S. cerevisiae deletion strains, locus YNL183C, strain NPR1, stronger effect = lower value 0.945 | S. cerevisiae deletion strains, locus YNL197C, strain WHI3, stronger effect = lower value 0.993 | S. cerevisiae deletion strains, locus YNL209W, strain ssb2, stronger effect = lower value 0.984 | S. cerevisiae deletion strains, locus YNL224C, strain SQS1, stronger effect = lower value 1.01 | S. cerevisiae deletion strains, locus YNL233W, strain BNI4, stronger effect = lower value 0.998 | S. cerevisiae deletion strains, locus YNL248C, strain rpa49, stronger effect = lower value 1 | S. cerevisiae deletion strains, locus YNL250W, strain rad50, stronger effect = lower value 0.98 | S. cerevisiae deletion strains, locus YNL271C, strain bni1, stronger effect = lower value 0.987 | S. cerevisiae deletion strains, locus YNL298W, strain CLA4, stronger effect = lower value 0.996 | S. cerevisiae deletion strains, locus YNL307C, strain MCK1, stronger effect = lower value 0.999 | S. cerevisiae deletion strains, locus YNL322C, strain KRE1 (second series), stronger effect = lower value 0.98 | S. cerevisiae deletion strains, locus YNL322C, strain KRE1, stronger effect = lower value 0.989 and 0.993 | S. cerevisiae deletion strains, locus YNR049C, strain mso1, stronger effect = lower value 0.972 | S. cerevisiae deletion strains, locus YNR052C, strain pop2, stronger effect = lower value 0.98 | S. cerevisiae deletion strains, locus YOL006C, strain TOP1, stronger effect = lower value 1.02 | S. cerevisiae deletion strains, locus YOL012C, strain htz1 0.984 | S. cerevisiae deletion strains, locus YOL147C, strain pex11, stronger effect = lower value 0.987 | S. cerevisiae deletion strains, locus YOR001W, strain rrp6, stronger effect = lower value 1.02 | S. cerevisiae deletion strains, locus YOR061W, strain CKA2, stronger effect = lower value 0.964 | S. cerevisiae deletion strains, locus YOR069W, strain VPS5, stronger effect = lower value 0.987 | S. cerevisiae deletion strains, locus YOR070C, strain gyp1, stronger effect = lower value 0.996 | S. cerevisiae deletion strains, locus YOR080W, strain dia2, stronger effect = lower value 0.984 | S. cerevisiae deletion strains, locus YOR083W, strain WHI5 (second series), stronger effect = lower value 1.01 | S. cerevisiae deletion strains, locus YOR083W, strain WHI5, stronger effect = lower value 0.974 | S. cerevisiae deletion strains, locus YOR106W, strain vam3, stronger effect = lower value 0.944 | S. cerevisiae deletion strains, locus YOR136W, strain idh2, stronger effect = lower value 0.988 | S. cerevisiae deletion strains, locus YOR144C, strain elg1, stronger effect = lower value 0.988 | S. cerevisiae deletion strains, locus YOR184W, strain ser1, stronger effect = lower value 1 | S. cerevisiae deletion strains, locus YOR231W, strain MKK1, stronger effect = lower value 1.02 | S. cerevisiae deletion strains, locus YOR265W, strain rbl2, stronger effect = lower value 0.989 | S. cerevisiae deletion strains, locus YOR270C, strain vph1, stronger effect = lower value 0.979 | S. cerevisiae deletion strains, locus YOR290C, strain snf2, stronger effect = lower value 0.896 | S. cerevisiae deletion strains, locus YOR316C, strain cot1, stronger effect = lower value 0.993 | S. cerevisiae deletion strains, locus YPL051W, strain arl3, stronger effect = lower value 1 | S. cerevisiae deletion strains, locus YPL055C, strain LGE1, stronger effect = lower value 0.988 and 0.98 | S. cerevisiae deletion strains, locus YPL078C, strain atp4, stronger effect = lower value 0.968 | S. cerevisiae deletion strains, locus YPL106C, strain sse1, stronger effect = lower value 0.948 | S. cerevisiae deletion strains, locus YPL240C, strain hsp82, stronger effect = lower value 0.981 | S. cerevisiae deletion strains, locus YPL241C, strain CIN2, stronger effect = lower value 0.976 | S. cerevisiae deletion strains, locus YPL256C, strain CLN2, stronger effect = lower value 0.993 | S. cerevisiae deletion strains, locus YPR119W, strain clb2, stronger effect = lower value 0.982 | S. cerevisiae deletion strains, locus YPR141C, strain kar3, stronger effect = lower value 0.974 | S. cerevisiae deletion strains, locus YPR163C, strain tif3, stronger effect = lower value 0.993 | S. cerevisiae deletion strains, locus YPR167C, strain met16, stronger effect = lower value 0.995 | S. cerevisiae deletion strains, strain wtn01, stronger effect = lower value 1.04 | S. cerevisiae strains, strain wild type, stronger effect = lower value 0.992
